Only some compounds are listed: those with a hit (about 10% of all), similar ones and a draw of the others.
BAZ2B block = qHTS Assay for Inhibitors of BAZ2B | Bromodomain adjacent to zinc finger domain protein 2B (Homo sapiens), Q9UIF8 | AlphaScreen BAZ2B-H3K14Ac peptide displacement | Potency, µM (series often up to 114 µM), actives largely listed as inhibitors | 4.4% of 360,000 active; also: nearly all actives have a fitted effect of over 60% in size
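BAZ2B (50 nM) with biotin-H3(5-23)K14Ac peptide (50 nM) in PBS pH 7.4, 0.01% Tween-20, preformed 30 min, then compound 30 min at room temperature; top concentration 110uM. AlphaScreen streptavidin donor/nickel chelate acceptor beads (10 ug/mL final), 20 min dark, signal read.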
GLS inh = qHTS for Inhibitors of Glutaminase (GLS). Glutaminase kidney isoform, mitochondrial (Homo sapiens), O94925. 0.21% of 410,000 active. GLS enzymatic activity, qHTS titration. Potency, µM (doses to about 45.5 µM), usual class: inhibitors
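hKGA in 45 mM KH2PO4 (pH 8.2), 0.02% Tween-20 with compound, then 1mM L-Glutamine (stock as added) plus glutamate oxidase/HRP/Amplex red coupling mix. Fluorescence read initially and after 30 min at RT; signal change reflects glutamate formation.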
HP1b chromo inh = HTS for Inhibitors of HP1-beta Chromodomain Interactions with Methylated Histone Tails; Chromobox protein homolog 1 (Homo sapiens), P83916; AlphaScreen HP1-beta / biotin-H3K9me3 peptide binding; Potency, µM (top dose mostly 114 µM), most hits filed as inhibitors; 0.56% of 390,000 active; AID 540317, 2011; also: nearly all actives have a fitted effect of over 70% in size
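HP1-beta protein (50 nM final) preincubated 30 min at room temperature with biotinylated H3(1-18)K9me3 peptide (50 nM) in PBS pH 7.4, 0.01% Tween-20, then compound added for 30 min. AlphaScreen streptavidin donor/nickel chelate acceptor beads (10 ug/mL final), 30 min dark, luminescence read.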
JMJD2A Tudor = qHTS Assay for Inhibitors of JMJD2A-Tudor Domain. AlphaScreen JMJD2A-Tudor / H3K4me3 peptide binding. 4.4% of 390,000 active. Potency, µM (titrated, usually from 114 µM), usual class: inhibitors. Lysine-specific demethylase 4A (Homo sapiens), O75164. AID 504339, 2011; also: nearly all actives have a fitted effect of over 50% in size
Target sequence (O75164 whole entry, looked up, the tested form may be a part): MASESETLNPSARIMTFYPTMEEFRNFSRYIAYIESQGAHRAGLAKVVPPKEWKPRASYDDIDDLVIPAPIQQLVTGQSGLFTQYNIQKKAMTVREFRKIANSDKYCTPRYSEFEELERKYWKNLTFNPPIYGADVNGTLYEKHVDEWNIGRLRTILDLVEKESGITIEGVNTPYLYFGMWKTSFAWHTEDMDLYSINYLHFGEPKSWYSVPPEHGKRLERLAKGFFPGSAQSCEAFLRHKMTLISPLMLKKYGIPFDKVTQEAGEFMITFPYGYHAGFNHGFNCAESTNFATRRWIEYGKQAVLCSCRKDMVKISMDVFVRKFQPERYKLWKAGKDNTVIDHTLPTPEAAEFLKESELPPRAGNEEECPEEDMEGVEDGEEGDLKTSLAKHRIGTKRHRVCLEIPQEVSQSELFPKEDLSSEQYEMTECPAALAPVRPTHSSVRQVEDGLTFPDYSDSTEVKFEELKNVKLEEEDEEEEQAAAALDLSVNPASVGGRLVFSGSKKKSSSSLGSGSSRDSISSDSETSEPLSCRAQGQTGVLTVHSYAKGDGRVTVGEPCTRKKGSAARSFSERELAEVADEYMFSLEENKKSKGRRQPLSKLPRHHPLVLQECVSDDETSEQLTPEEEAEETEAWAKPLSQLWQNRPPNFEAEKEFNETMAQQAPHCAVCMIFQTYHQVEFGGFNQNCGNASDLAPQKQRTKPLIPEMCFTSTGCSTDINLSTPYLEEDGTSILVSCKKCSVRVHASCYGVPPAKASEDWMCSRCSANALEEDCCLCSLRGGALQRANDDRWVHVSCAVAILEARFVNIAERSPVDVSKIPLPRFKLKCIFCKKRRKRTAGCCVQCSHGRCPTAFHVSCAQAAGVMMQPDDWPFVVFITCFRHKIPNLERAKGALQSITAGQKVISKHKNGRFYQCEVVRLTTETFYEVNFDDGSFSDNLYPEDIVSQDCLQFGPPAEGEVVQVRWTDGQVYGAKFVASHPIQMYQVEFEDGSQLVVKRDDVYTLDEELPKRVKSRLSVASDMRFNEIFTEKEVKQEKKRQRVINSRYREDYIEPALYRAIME
G9a block = qHTS Assay for Inhibitors of Histone Lysine Methyltransferase G9a; 8.8% of 350,000 active; G9a H3K9 monomethylation, AlphaScreen, 2 h; AID 504332, 2011; Histone-lysine N-methyltransferase EHMT2 (Homo sapiens), Q96KQ7; Potency, µM (series often up to 102 µM), most hits filed as inhibitors; also: nearly all actives have a fitted effect of over 75% in size
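Methyltransferase reactions run at room temperature for 2 h (20 nM enzyme, 500 nM biotin-H3K9 peptide, 20 uM SAM) after a 15 min compound preincubation; product detected by AlphaScreen beads and anti-H3K9me1 antibody.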
Large screens that a line does not name were inactive. Calls follow the shape of the dose curve; as a rule, active = well fitted curve in the direction sought with a large enough effect; inconclusive = small, poorly fitted or top-dose-only effect, or another doubt; inactive = no such curve, though single readings can be large; an effect the other way counts as inactive or inconclusive.

NS(=O)(=O)c1ccc2c(c1)C1C=CCC1C(C1CC=CCC1)N2 (configuration not stated)	BAZ2B block 50µM, JMJD2A Tudor inconclusive, G9a block inconclusive
COc1cc(/C=N/NC(=O)c2nnn(-c3nonc3N)c2C(C)C)ccc1O	none
O=C(CNc1ccc2ccccc2c1)N/N=C/c1ccc(OC(=O)/C=C/c2ccco2)cc1	G9a block inconclusive
OCCCc1n[nH]c(=S)n1-c1ccccc1	G9a block inconclusive
COc1cc(C2NC(=O)CCC2[N+](=O)[O-])cc(Br)c1OC (configuration not stated)	none
CCCC(=O)C1=C(O)C(C(=O)OC)C(C)(C)CC1=NC(C)(C)C (configuration not stated)	none
CC[C@]12CCCN3CCc4c(n(c5ccccc45)C(=O)C1)C32 (some centres not stated)	G9a block inconclusive
CCC(Oc1ccccc1)C(=O)Nc1cc(-c2cccc(C)c2)nn1-c1ccccc1 (configuration not stated)	none
CN(C)c1ccc(C2C3CCCc4ccccc4C3=NN2C)cc1 (configuration not stated)	BAZ2B block 32µM, HP1b chromo inh inconclusive, JMJD2A Tudor 25µM, G9a block 10µM
CSc1nccn1C(=O)c1ccccc1[N+](=O)[O-]	JMJD2A Tudor 35µM, G9a block 35µM
O=C(O)C1CCCCC1C(=O)NCc1ccc(F)cc1 (configuration not stated)	none
O=C1C(NS(=O)(=O)c2ccccc2)=C(N2CCN(c3ccc(F)cc3)CC2)C(=O)c2ccccc21	BAZ2B block 3.98µM, HP1b chromo inh 10µM, JMJD2A Tudor inconclusive, G9a block 5.62µM
O=C(CCNS(=O)(=O)c1ccc(Br)cc1)NCCc1ccccc1	none
Cc1cc(=O)[nH]c2c1c(C)nn2C1CCCC1	none
CCOC(=O)CCSc1nc(N2CCOCC2)c2c(c1C#N)CC(C)(C)OC2	G9a block 35µM
CC(C(=O)O)c1cccc(Oc2ccccc2)c1 (configuration not stated)	none (no result: BAZ2B block)
Oc1ccc2ccccc2c1CNc1ccc(Br)cc1	BAZ2B block 40µM, JMJD2A Tudor inconclusive, G9a block 5µM
O=C(CSc1ccc(-c2ccccn2)nn1)NC1CCCC1	BAZ2B block 3.2µM, JMJD2A Tudor 3.2µM
Cc1cc(C)nc(N/N=C/c2ccc(Cl)cc2)n1	G9a block 45µM
Cc1ccc(/C(O)=C2/C(=O)C(=O)N(c3ccccn3)C2c2cccc([N+](=O)[O-])c2)cc1 (configuration not stated)	G9a block 35.5µM
O=C1C(NS(=O)(=O)c2ccc(Br)cc2)=C(N2CCCCC2)C(=O)c2ccccc21	BAZ2B block 5.01µM, HP1b chromo inh 10µM, JMJD2A Tudor 8.91µM, G9a block 8.91µM
O=C(CNCc1ccccc1Cl)Nc1cc(S(=O)(=O)N2CCOCC2)ccc1Cl	HP1b chromo inh inconclusive, JMJD2A Tudor 7.9µM (no result: BAZ2B block, G9a block)
Cc1ccc(NC(CC(=O)c2ccccc2)c2ccc(F)cc2)cc1 (configuration not stated)	BAZ2B block inconclusive, JMJD2A Tudor inconclusive
O=C(C1CCC1)N1CCN(S(=O)(=O)c2ccc(F)cc2)CC1	BAZ2B block 79µM
Cc1ccc(Nc2ncc3c(n2)CC(c2ccco2)CC3=O)c(C)c1 (configuration not stated)	G9a block 50µM
CCn1c(SCC(=O)c2ccccc2)nnc1-c1cccnc1	none
COc1ccc(S(=O)(=O)N2CCN(CCCOc3ccc(F)cc3)CC2)cc1OC	none
O=C(O)c1ccc(COc2ccccc2/C=C2\NC(=O)N(Cc3ccc(F)cc3)C2=O)cc1	G9a block inconclusive
O=C(Nc1ccc(N2CCCC2)c(Cl)c1)c1cccc(-c2cc3ccccc3oc2=O)c1	G9a block 45µM
CCN(CC)c1ccc(/C=N/NC(=O)Cc2nnc(NC(=O)Nc3ccccc3)s2)cc1	G9a block inconclusive
